# Experiments:
# Assay in all cases: DAPPL (digital affinity profiling via proximity ligation, sequencing); 10 mM Tris-HCl pH 7.5, 50 mM NaCl, 1 mM DTT, 4% glycerol, room temperature, 30 min; GST-TFs on glutathione beads, 16-mer random dsDNA library, 0.1% formaldehyde crosslink after washing; high values mean tight binding
# Conditions in all cases: protein: recombinant; tags: N-terminal GST; dsDNA, one strand shown
# [1] = molecular target: T1, FEV (Homo sapiens, UniProt Q99581 1-238)
# T1 sequence: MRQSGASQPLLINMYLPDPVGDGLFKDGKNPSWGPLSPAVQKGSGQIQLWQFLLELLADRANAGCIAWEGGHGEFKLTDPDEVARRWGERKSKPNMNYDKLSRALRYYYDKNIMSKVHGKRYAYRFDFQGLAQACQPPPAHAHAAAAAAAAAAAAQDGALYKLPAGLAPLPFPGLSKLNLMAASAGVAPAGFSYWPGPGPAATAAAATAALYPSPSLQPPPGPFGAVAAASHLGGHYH
# Outline: (§1)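 Binding signal is given per hexamer as its read frequency for a factor divided by its frequency in the tag-only sample. GST-fused human transcription factors were expressed in yeast, captured on glutathione beads, barcoded with DNA and pooled with that sample, then incubated with 200 nmole of a 16-mer random double-stranded DNA library in Tris/NaCl/DTT/glycerol buffer for 30 min at room temperature. The pools were then washed, crosslinked, proximity-ligated, amplified by PCR and sequenced on an Illumina NextSeq500.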
# [2] = molecular target: ETV5 (Homo sapiens, UniProt P41161 1-510)
# Chain of ETV5 (P41161 whole entry): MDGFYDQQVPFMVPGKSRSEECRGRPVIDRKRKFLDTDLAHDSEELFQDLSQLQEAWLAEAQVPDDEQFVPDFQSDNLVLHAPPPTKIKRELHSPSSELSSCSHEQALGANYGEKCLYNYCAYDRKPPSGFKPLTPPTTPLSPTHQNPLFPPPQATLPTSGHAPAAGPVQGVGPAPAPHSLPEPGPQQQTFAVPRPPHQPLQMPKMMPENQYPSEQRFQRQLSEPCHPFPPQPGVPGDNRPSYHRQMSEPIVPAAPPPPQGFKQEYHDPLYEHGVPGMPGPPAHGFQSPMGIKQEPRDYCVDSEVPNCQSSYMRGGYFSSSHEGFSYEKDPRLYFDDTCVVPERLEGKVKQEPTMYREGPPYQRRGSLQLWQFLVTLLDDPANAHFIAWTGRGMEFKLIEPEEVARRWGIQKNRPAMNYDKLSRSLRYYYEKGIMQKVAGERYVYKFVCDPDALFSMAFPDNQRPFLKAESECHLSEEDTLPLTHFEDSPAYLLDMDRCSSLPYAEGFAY
# Outline: as §1
# [3] = molecular target: T2, SPIC (Homo sapiens, UniProt Q8N5J4 1-248)
# T2 sequence: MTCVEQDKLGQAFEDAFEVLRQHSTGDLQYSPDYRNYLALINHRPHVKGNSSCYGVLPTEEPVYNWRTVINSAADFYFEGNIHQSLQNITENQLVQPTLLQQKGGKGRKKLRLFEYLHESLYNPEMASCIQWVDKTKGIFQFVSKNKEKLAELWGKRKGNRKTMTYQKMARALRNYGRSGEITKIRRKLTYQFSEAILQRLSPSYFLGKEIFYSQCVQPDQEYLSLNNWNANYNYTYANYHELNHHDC
# Outline: as §1
# [4] = molecular target: ELF4 (Homo sapiens, UniProt Q99607 1-663)
# Chain of ELF4 (Q99607 whole entry): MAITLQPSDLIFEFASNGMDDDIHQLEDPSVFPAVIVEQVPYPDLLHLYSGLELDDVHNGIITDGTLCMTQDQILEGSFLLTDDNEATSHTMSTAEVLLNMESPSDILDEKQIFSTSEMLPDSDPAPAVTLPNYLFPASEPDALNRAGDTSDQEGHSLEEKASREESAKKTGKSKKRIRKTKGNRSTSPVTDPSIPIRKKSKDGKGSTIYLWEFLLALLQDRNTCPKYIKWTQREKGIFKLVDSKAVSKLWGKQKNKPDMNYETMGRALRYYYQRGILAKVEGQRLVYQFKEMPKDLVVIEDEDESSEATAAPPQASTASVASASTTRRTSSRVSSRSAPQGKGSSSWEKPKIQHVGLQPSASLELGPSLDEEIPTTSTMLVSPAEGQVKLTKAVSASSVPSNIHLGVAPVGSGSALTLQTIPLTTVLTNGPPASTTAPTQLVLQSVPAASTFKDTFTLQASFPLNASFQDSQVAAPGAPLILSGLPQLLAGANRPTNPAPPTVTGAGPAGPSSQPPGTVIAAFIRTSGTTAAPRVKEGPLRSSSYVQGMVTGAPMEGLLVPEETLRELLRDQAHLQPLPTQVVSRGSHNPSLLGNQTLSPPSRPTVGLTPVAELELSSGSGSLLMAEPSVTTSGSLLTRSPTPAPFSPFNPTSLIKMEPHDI
# Outline: as §1
# [5] = molecular target: T3, ELK4 (Homo sapiens, UniProt P28324-2 1-405)
# T3 sequence: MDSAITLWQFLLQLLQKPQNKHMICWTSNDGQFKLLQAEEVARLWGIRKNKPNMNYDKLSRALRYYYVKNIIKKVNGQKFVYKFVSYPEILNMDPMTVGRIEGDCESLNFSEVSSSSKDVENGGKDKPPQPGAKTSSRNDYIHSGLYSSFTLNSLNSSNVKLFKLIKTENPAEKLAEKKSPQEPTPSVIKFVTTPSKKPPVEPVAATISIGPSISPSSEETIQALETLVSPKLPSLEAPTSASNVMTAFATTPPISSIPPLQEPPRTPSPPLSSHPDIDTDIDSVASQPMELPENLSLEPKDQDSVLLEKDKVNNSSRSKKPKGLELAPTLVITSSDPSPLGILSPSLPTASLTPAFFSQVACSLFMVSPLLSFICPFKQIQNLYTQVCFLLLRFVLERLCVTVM
# Outline: as §1
# [6] = molecular target: T4, ETV2 (Homo sapiens, UniProt O00321 1-342)
# T4 sequence: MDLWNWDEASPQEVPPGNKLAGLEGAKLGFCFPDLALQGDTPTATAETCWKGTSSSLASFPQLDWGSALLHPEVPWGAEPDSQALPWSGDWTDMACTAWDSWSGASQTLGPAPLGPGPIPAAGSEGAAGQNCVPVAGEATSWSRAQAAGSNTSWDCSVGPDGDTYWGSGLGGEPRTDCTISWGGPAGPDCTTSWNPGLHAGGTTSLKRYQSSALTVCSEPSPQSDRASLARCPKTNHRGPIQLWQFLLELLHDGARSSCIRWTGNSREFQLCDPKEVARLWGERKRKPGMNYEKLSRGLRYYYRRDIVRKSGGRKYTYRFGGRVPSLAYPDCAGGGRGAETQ
# Outline: as §1
# [7] = molecular target: T5, ELF3 (Homo sapiens, UniProt P78545 1-371)
# T5 sequence: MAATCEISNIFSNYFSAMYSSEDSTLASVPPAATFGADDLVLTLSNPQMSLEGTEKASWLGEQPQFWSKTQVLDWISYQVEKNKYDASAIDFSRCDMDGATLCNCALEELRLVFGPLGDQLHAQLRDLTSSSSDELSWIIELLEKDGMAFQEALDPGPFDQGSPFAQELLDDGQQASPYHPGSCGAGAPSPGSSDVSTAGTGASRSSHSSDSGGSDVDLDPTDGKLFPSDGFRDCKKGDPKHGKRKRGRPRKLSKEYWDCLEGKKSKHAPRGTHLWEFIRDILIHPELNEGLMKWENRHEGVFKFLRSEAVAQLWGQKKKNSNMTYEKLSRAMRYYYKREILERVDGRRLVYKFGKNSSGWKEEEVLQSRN
# Outline: as §1
# [8] = molecular target: ETV1 (Homo sapiens, UniProt P50549 1-477)
# Chain of ETV1 (P50549 whole entry): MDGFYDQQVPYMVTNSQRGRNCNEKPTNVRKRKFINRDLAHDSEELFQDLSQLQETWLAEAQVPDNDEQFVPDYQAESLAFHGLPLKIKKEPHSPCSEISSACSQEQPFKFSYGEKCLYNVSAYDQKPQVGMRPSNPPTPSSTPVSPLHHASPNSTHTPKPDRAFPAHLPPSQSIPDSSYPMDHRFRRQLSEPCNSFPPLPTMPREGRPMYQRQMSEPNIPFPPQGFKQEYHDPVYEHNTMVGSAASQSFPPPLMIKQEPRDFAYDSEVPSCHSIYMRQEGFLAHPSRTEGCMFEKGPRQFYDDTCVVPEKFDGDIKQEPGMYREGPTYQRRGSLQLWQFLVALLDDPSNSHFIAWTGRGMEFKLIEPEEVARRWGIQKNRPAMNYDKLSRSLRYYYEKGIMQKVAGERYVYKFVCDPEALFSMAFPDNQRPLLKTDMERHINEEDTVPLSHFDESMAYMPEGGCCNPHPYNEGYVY
# Outline: as §1
# [9] = molecular target: T6, ERF (Homo sapiens, UniProt P50548 1-548)
# T6 sequence: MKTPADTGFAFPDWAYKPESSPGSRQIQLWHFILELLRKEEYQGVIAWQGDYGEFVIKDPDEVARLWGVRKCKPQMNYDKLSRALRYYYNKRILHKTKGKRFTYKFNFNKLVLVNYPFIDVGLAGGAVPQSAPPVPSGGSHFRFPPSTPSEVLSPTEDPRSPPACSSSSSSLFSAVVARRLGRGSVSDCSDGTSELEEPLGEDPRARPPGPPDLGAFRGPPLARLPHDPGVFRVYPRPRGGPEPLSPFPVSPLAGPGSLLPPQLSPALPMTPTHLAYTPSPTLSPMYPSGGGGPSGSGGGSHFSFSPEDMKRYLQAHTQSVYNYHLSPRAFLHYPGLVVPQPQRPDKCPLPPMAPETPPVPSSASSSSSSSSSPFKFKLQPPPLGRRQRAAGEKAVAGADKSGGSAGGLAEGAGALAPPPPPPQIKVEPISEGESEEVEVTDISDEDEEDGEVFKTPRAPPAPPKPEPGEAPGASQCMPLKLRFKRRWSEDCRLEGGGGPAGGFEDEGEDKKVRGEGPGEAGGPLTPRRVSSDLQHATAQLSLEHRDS
# Outline: as §1
# [10] = molecular target: T7, ETV3L (Homo sapiens, UniProt Q6ZN32 1-361)
# T7 sequence: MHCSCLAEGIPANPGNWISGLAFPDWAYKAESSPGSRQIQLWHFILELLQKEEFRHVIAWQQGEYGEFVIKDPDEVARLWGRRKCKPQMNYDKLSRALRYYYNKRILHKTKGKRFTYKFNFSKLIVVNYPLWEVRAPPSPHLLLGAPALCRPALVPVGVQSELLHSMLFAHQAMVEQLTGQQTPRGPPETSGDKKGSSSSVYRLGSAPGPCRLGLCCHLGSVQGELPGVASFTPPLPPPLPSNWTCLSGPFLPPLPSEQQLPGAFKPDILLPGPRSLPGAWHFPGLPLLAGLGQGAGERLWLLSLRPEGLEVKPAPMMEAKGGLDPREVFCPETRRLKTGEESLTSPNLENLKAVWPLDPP
# Outline: as §1
# [11] = molecular target: T8, ETS2 (Homo sapiens, UniProt P15036 1-469)
# T8 sequence: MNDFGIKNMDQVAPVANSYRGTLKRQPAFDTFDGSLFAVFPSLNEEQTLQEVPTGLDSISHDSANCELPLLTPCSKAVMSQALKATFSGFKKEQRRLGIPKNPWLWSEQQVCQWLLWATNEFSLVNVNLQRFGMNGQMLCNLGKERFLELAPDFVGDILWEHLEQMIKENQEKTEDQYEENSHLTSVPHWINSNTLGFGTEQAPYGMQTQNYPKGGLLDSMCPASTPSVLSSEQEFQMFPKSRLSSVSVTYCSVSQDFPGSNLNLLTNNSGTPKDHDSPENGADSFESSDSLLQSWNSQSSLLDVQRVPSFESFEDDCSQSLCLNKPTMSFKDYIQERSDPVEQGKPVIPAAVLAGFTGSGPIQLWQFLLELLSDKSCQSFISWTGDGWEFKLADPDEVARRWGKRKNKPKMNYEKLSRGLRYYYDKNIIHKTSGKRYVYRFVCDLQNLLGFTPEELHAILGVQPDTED
# Outline: as §1
# [12] = molecular target: T9, SPDEF (Homo sapiens, UniProt O95238 1-335)
# T9 sequence: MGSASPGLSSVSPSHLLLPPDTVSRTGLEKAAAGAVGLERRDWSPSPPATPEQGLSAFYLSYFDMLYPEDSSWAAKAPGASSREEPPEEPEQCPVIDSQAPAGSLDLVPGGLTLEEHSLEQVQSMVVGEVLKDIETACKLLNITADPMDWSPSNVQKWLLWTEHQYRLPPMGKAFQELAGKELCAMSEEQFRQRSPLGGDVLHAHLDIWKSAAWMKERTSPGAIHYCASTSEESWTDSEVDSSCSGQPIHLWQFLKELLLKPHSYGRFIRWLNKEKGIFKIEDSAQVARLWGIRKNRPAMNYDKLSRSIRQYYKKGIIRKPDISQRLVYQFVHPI
# Outline: as §1
# [13] = molecular target: T10, ETV7 (Homo sapiens, UniProt Q9Y603 1-341)
# T10 sequence: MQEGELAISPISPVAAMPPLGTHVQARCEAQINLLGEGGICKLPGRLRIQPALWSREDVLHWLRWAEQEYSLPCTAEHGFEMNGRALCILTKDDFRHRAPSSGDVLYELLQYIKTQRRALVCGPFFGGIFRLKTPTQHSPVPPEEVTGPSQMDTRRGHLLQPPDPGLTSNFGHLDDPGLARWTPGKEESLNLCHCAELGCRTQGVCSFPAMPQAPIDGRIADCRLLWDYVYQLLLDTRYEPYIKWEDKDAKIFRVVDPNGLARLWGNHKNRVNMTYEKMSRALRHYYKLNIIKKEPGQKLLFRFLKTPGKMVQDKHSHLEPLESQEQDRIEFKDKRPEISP
# Outline: as §1
# [14] = molecular target: T11, ELF5 (Homo sapiens, UniProt Q9UKW6-2 1-255)
# T11 sequence: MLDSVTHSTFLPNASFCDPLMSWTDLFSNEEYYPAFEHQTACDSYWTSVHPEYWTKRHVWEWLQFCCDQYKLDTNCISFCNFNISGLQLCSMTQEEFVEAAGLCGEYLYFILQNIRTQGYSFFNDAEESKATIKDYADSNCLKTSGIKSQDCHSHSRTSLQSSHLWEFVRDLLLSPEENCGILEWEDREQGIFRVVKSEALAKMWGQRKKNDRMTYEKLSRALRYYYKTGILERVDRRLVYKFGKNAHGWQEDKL
# Outline: as §1
# [15] = molecular target: T12, ETV3 (Homo sapiens, UniProt P41162-2 1-143)
# T12 sequence: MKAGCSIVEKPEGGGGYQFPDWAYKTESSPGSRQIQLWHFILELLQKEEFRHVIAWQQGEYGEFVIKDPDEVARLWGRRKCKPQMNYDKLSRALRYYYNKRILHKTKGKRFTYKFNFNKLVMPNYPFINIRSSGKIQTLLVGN
# Outline: as §1
# [16] = molecular target: ETV6 (Homo sapiens, UniProt P41212 1-452)
# Chain of ETV6 (P41212 whole entry): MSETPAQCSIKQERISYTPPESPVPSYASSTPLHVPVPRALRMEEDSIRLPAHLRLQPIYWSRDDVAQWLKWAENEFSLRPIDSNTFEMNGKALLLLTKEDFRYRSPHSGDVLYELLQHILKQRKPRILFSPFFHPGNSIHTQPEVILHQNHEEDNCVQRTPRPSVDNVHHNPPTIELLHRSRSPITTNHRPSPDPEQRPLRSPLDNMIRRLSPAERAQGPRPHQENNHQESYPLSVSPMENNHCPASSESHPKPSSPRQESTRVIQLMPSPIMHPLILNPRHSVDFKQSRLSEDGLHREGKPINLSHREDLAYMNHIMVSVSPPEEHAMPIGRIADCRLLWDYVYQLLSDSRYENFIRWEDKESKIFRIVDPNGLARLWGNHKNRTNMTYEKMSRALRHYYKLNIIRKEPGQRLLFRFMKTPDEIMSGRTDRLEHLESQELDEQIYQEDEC
# Outline: as §1
sequence,measurement,setting,value
CATATC,binding signal,[1],"1.4 fold enrichment (6-mer frequency, TF over GST control)"
same,binding signal,[2],"1.36 fold enrichment (6-mer frequency, TF over GST control)"
same,binding signal,[3],"1.23 fold enrichment (6-mer frequency, TF over GST control)"
same,binding signal,[4],"1.29 fold enrichment (6-mer frequency, TF over GST control)"
same,binding signal,[5],"1.24 fold enrichment (6-mer frequency, TF over GST control)"
same,binding signal,[6],"1.41 fold enrichment (6-mer frequency, TF over GST control)"
same,binding signal,[7],"1.28 fold enrichment (6-mer frequency, TF over GST control)"
same,binding signal,[8],"1.41 fold enrichment (6-mer frequency, TF over GST control)"
same,binding signal,[9],"1.42 fold enrichment (6-mer frequency, TF over GST control)"
same,binding signal,[10],"1.38 fold enrichment (6-mer frequency, TF over GST control)"
same,binding signal,[11],"1.36 fold enrichment (6-mer frequency, TF over GST control)"
same,binding signal,[12],"1.76 fold enrichment (6-mer frequency, TF over GST control)"
same,binding signal,[13],"1.24 fold enrichment (6-mer frequency, TF over GST control)"
same,binding signal,[14],"1.32 fold enrichment (6-mer frequency, TF over GST control)"
same,binding signal,[15],"1.32 fold enrichment (6-mer frequency, TF over GST control)"
same,binding signal,[16],"1.26 fold enrichment (6-mer frequency, TF over GST control)"

# Reference: PMC7862700, “An all-to-all approach to the identification of sequence-specific readers for epigenetic DNA modifications on cytosine”
